Source: PubChem BioAssay (National Center for Advancing Translational Sciences (NCATS))
Compounds with a hit are over-represented: about 7.3% of the library has one in this group of screens.
SMN2 splice enh – increases expression of the SMN2 splice variant; 2.8% of 210,000 active; Potency, µM (series often up to 46.1 µM), for the others: at the highest dose activity change, positive = activation, usual class: activators; HEK293 SMN2-luciferase splicing reporter, luminescence, 30-36 h; AID 1458; further: % of control where 0% means no effect; nearly all actives have a fitted effect of over 55% in size
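HEK293 cells carry an SMN2 […]–luciferase reporter in which exon 7 inclusion puts luciferase in frame. Cells were plated 10-12 h before compound addition, then incubated 30-36 h at 37C. ONE-Glo luminescence was read; sodium butyrate at 4.5 mM final served as control.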
NPC1 promoter act – activates the NPC1 promoter. Huh7 NPC1 promoter luciferase reporter, 24 h. 2.4% of 320,000 active. Potency, µM (titrated, usually from 9.22 µM), for the others: at the highest dose activation, actives largely listed as activators; further: % of control where 0% means no effect; nearly all actives have a fitted effect of over 60% in size
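In 1536-well qHTS, Huh7 cells harboring an NPC1 promoter–luciferase construct received compound for 24 h; activation was quantified by luminescence following luciferase reagent addition.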
ELG1 genotox – induces genotoxicity in HEK293T cells with luciferase-tagged ELG1 | AID 504466 | Potency, µM (series often up to 46 µM), without a hit: at the top dose activity change, positive = activation, most hits filed as activators | 1.3% of 330,000 active | HEK293T ELG1-luciferase reporter, luminescence, 16 h; further: % of control where 0% means no effect; nearly all actives have a fitted effect of over 60% in size
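Reporter readout depends on ELG1 protein level, which increases with genetic stress. After 16 hr compound exposure at 37 °C, luciferase activity was quantified using ONE-Glo.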
FLuc modulator – counter-screen for miR-21 project: firefly luciferase inhibitors or activators. P08659. purified FLuc, Km substrates, luminescence inhibition. Potency, µM (highest dose often 57.5 µM), for the others: top-dose activity change, negative = inhibition, hits mostly inhibitors. 6.9% of 360,000 active;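 further: plate controls were vehicle for no effect and reference inhibitor for full effect; nearly all actives have a fitted effect of over 55% in size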
Target sequence (P08659 whole entry, looked up): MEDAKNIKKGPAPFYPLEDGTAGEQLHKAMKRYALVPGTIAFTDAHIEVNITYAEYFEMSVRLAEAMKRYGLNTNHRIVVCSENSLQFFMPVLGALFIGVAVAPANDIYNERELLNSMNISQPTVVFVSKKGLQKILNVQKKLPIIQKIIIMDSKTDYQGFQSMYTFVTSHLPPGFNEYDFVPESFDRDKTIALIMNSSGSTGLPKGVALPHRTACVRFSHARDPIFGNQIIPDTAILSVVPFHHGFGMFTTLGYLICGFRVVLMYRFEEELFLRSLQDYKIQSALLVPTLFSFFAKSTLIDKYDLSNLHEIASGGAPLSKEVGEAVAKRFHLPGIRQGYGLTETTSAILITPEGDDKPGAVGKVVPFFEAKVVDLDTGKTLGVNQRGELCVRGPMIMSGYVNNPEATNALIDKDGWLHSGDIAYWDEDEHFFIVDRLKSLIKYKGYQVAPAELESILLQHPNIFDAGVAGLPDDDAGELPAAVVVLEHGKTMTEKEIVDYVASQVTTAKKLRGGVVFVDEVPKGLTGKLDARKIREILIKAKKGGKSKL
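Purified P. pyralis luciferase (10nM final) with 10uM D-luciferin and 10uM ATP (Km levels) in 50mM Tris acetate pH 7.5, 10mM Mg acetate, 0.01% Tween-20, 0.05% BSA; qHTS 6-point titration, ~60 µM downward; luminescence read.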
KinaseGlo FLuc – Kinase-Glo luciferase inhibition (counter-screen); Kinase-Glo luciferase, ATP luminescence, 8 min; Potency, µM (titrated, usually from 38.3 µM), without a hit: top-dose activity change, negative = inhibition, most hits filed as inhibitors; AID 1379; 0.28% of 200,000 active; further: on the % scale 0 is the no-effect control and ±100 the full control effect; nearly all actives have a fitted effect of over 60% in size
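Inhibition of Kinase-Glo luciferase light generation was assessed at 10 uM ATP in pH 7.2 imidazole buffer, with luminescence measured after eight minutes at ambient temperature.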
Rab9 promoter act – activates the Rab9 promoter. Huh7 Rab9 promoter-luciferase reporter, luminescence, 24 h. 2.8% of 320,000 active. Potency, µM (doses to about 9.22 µM), without a hit: at the highest dose activation, negative = inhibition, usual class: activators; further: % of control where 0% means no effect; nearly all actives have a fitted effect of over 60% in size
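Huh7 cells stably carrying Rab9 promoter–luciferase reporter, plated 1500 cells/well, compound added after 2 h and incubated 24 h at 37 °C; luciferase luminescence then read after 10 min with detection reagent.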
The depositor's hits bear a star; ? = inconclusive; . = not tested or not shown; [ ] = another dose, or the depositor's remark. The call rests on the fitted dose curve; in most records, active means well fitted curve in the direction sought with a large enough effect; inconclusive means small, poorly fitted or top-dose-only effect, or another doubt; inactive means no such curve, though single readings can be large; an effect the other way counts as inactive or inconclusive. Potency means the concentration at half of the fitted maximal effect.

SMILES | SMN2 splice enh | NPC1 promoter act | ELG1 genotox | FLuc modulator | KinaseGlo FLuc | Rab9 promoter act
COc1ccc(C(=O)Nc2ccc(C(F)(F)F)n(C)c2=O)cc1 | 14µM* | 2.8µM* | ? | ? | 5% | 2.2µM*
CC(=O)c1ccc(NC(=O)c2cnn(-c3cccc(F)c3)c2-n2cccc2)cc1 | . | . | . | -13% | . | .
O=C(Nc1cccnc1)c1cnn2c1NC(=C1CC1)C=C2C(F)F | . | . | . | -1% | . | .
Cc1ccc(Cc2c(C)nc3c(-c4ccccc4)c(C)[nH]n3c2=O)cc1 | -1% | . | . | 0% | . | .
c1ccc(SCc2nc3ccccc3[nH]2)cc1 | ? | 2.5µM* | ? | 12µM* | -9% | 2.2µM*
CCOC(=O)C1CCC(CN(Cc2cccc(Br)c2)S(=O)(=O)c2ccc(Cl)cc2)CC1 (centres undefined) | . | . | . | 0% | . | .
O=C(N/N=C/c1cc(Br)c(O)c(Br)c1)c1cccc(C(F)(F)F)c1 | -23% | 1% | 2% | ? | 4% | -3%
CCCc1cc(=O)oc2c3c(ccc12)OCN(Cc1ccc(OC)cc1)C3 | . | . | . | 2% | . | .
COc1ccc(S(=O)(=O)c2cc(NS(=O)(=O)c3ccc(Cl)cc3)c(C)c(C)c2O)cc1 | -4% | . | . | ? | . | .
CCOC(C)(C)C | 2% | . | . | . | . | .
Cc1ccccc1NC(=O)NCCc1ccc(Cl)cc1 | 1% | -3% | 1% | 1% | 0% | 14%
Cc1cccc2c(=O)oc(-c3ccccc3Cl)nc12 | . | -3% | -4% | ? | . | 0%
Cc1ccc(C(=O)NCCC(=O)N2CCCC2)cc1 | . | 4µM* | 23µM* | 11µM* | . | 3.2µM*
O=C1C=CC(=O)c2c1ccc1c2ccc2ccccc21 | -13%[20.6 µM] | . | . | . | -1%[17.1 µM] | .
COc1ccc(N(C)S(=O)(=O)c2cccc(C(=O)OC(C(=O)Nc3cc(C)cc(C)c3)c3ccccc3)c2)cc1 (centres undefined) | 16µM* | 12% | -2% | 6% | 2% | -2%
COc1cc2c(C#N)c(N3CCCCC3)nc(N)c2c(N)n1 | 6% | 13% | ? | 4.8µM* | 10% | 12%
Cc1cccc(C(=O)Oc2ccc(/C=N/O)cc2)c1 | 1% | 26% | ? | 7.6µM* | -2% | 15%
COc1ccc(CNC(=O)c2cc3c(=O)n(C)c4ccccc4c3n2C)c(OC)c1 | 1% | . | . | 4% | . | .
CCN1C(=O)[C@@H]2[C@H](C1=O)[C@@H]1C[C@H]3C(=O)N(CC)C(=O)[C@H]3[C@@H]3C1=C(C(=O)N1C(=O)O/C(=N\CC4CC4)[C@]31C)[C@@H]2C | 1% | . | . | . | 0% | .
CC(=O)Nc1ccc(N2CCCCC2)cc1 | -10% | 13% | 7% | -14% | 0% | 10%
COC(=O)CSc1nc2ccc(C)cc2[nH]1 | -2% | -1% | 1% | ? | 4% | 0%
CC(=O)c1cnc2cc(-c3ccc(C)cc3)nn2c1C | 11µM* | ? | 7.3µM* | 3.4µM* | 0% | 3.5µM*
Cc1cc(C)cc(OCC(=O)Nc2ccc(N3CCCCC3)cc2)c1 | . | -3% | 1% | 9% | . | -2%
O=C(c1cc2c(s1)-c1ccccc1OC2)N1CCCC1 | -22% | ? | ? | 12µM* | -1% | 2.8µM*
COc1cccc(CNC(=O)c2cccc(NC(=O)C3=C(C)OCCS3)c2)c1 | . | -2% | -6% | ? | . | 6%
SMILES | SMN2 splice enh | NPC1 promoter act | ELG1 genotox | FLuc modulator | KinaseGlo FLuc | Rab9 promoter act
Cc1c(CC(=O)NCCc2ccccc2)c(=O)oc2c(C)c3occ(C(C)(C)C)c3cc12 | -1% | . | . | -2% | . | .
CSc1cccc(NC(N)=O)c1 | . | -2% | -2% | -4% | . | -2%
CC(=O)NCCc1nc2cc(NC(=O)c3ccc(F)cc3)ccc2n1C | . | 3.5µM* | ? | 21µM* | . | 2µM*
COc1ccc(-c2cc(C(=O)N3CCN(c4ccccc4O)CC3)c3ccccc3n2)cc1OC | . | 21% | -19% | 9.5µM* | . | -2%
N/C(CS(=O)(=O)c1ccccc1)=N\OC(=O)c1ccc(F)cc1 | . | -1% | ? | 6% | . | 6%
CCC(Cn1nnc2ccccc2c1=O)NC(=O)Nc1ccc(C)cc1C (centres undefined) | -1% | . | . | -3% | . | .
COc1ccc(NC(=O)c2ccc3[nH]c(C)c(C)c3c2)cc1 | . | 20% | 14% | 13µM* | . | ?
O=C(CCC(=O)c1cccs1)Nc1ccc(N2CCCCC2)cc1 | -6% | 11% | 13% | 19µM* | -2% | 11%
O=C(NCC(c1ccco1)S(=O)(=O)c1cccs1)c1ccc(C(F)(F)F)cc1 (centres undefined) | . | . | . | 3% | . | .
Oc1cc2c(cc1O)C(c1ccccc1)CNCC2 (centres undefined) | 9% | 0%[46.1 µM] | . | . | -10% | 1%[46.1 µM]
CC(C)Oc1ccc(C(=O)/C=C2/C(=O)Nc3ccccc32)cc1 | . | 1% | ? | 5.4µM* | . | 6%
CCOC(=O)c1cccc(NC(=O)c2cnc3ccccc3n2)c1 | . | ? | 24% | 17µM* | . | 2µM*
Cc1cccc(NC(=O)c2c(NC(=O)C(F)(F)F)sc3c2CCCCC3)c1 | -64% | . | . | 13µM* | . | .
Cc1cc2nc(/C=C/c3cccnc3)[nH]c2cc1C | . | ? | 2.3µM* | 2.4µM* | . | ?
COc1ccc(Cl)cc1C(=O)CSc1nnnn1C1CCCC1 | . | 0% | 10% | ? | . | 2%
Cc1cc(NCCCn2ccnc2)n2nc(C)c(-c3ccc(Cl)cc3)c2n1 | . | 5% | -1% | 15µM* | 6% | 0%
COc1ccc2c(c1)C(=O)[C@H](OC(=O)N[C@H]1CCCc3ccccc31)[C@@H](c1ccc(OC)c(Br)c1)O2 | 5% | . | . | . | -4% | .
CCOC(=O)c1c(C)[nH]c(C(=O)OCc2ccc(F)cc2)c1C | . | 2.2µM* | 15µM* | 4.8µM* | . | 1.6µM*
O=C(c1cc(-c2ccc(Br)cc2)on1)N1CCOCC1 | . | 0.32µM* | 3.7µM* | 1.9µM* | . | 0.32µM*
COc1cccc(-c2csc(NC3OC(=O)c4c3ccc(OC)c4OC)n2)c1 (centres undefined) | . | 29% | 15% | ? | . | ?
COc1cccc(NC(=O)CCc2nc(-c3cc(OC)c(OC)c(OC)c3)no2)c1 | -4% | . | . | -8% | . | .
O=C(N/N=C/C(Br)=C/c1ccccc1)c1cccnc1 | . | 1% | ? | 13µM* | . | 12%
Cn1nc(-c2ccc(OCC(=O)Nc3ccc(Cl)cc3)cc2)c2ccccc2c1=O | -6% | . | . | -10% | . | .
C/C(=N\NC(=O)c1ccncc1)c1cccc(NC(=O)c2ccc(Cl)s2)c1 | . | 24% | -1% | 19µM* | . | 1%
Cc1nc(N/N=C/c2ccccn2)sc1C | . | -30% | 0.13µM* | 0.15µM* | 8.9µM* | -41%
